From PubChem BioAssay (NCATS)
Results filed as inconclusive are left out. A number with no mark means an inactive call. Active and inactive are the calls of the source. The call rests on the fitted dose curve; in most records, active means well fitted inhibition curve with a large enough effect; inconclusive means small, poorly fitted or top-dose-only effect; inactive means flat fitted curve, though single readings scatter.

Experiment: P-glycoprotein substrates identified in KB-8-5-11 adenocarcinoma cell line, qHTS therapeutic library screen (AID 1346987); further: nearly all actives have a fitted effect of over 65% in size
Conditions: KB-8-5-11 (P-gp overexpressing) viability, CellTiter-Glo, 72 h; series mostly up to 44.5 µM; activity change, negative = cytotoxicity: at the top concentration
Method in brief: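 KB-8-5-11, a colchicine-selected P-gp-overexpressing KB-3-1 subline, was grown without colchicine for the assay. Cells were seeded at 500 cells/well, dosed in concentration-response and incubated 72 h at 37 degree C, 5% CO2. Viability was read by CellTiter-Glo luminescence.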
On the % scale 0 is the no-effect control and ±100 the full control effect.

| SMILES | activity change, negative = cytotoxicity | outcome | Potency |
| --- | --- | --- | --- |
| OC[C@H]1O[C@@H](Oc2cc(O)cc(/C=C/c3ccc(O)cc3)c2)[C@H](O)[C@@H](O)[C@@H]1O | 9.73% | – | – |
| CC(=O)O[C@H]1C[C@@H]2[C@]3(CC[C@]4(C)[C@@H](C5(C)CCC(C(C)(C)O)O5)[C@@H](O)C[C@@]24C)C[C@@]32CC[C@H](O[C@@H]3OC[C@@H](O)[C@H](O)[C@H]3O)C(C)(C)[C@H]12 (some centres undefined) | – | inactive [at 17.3 µM] | – |
| CC(C)CNC(=O)/C=C/CCCCc1ccc2c(c1)OCO2 | 4.07% | – | – |
| COC(=O)c1cc(CN2CCN(C(=N)N)CC2)cc(C(=O)N2CCN(C(=O)c3ccc(C(=N)N)cc3)CC2)c1 | – | inactive | – |
| COC(=O)c1ccc(O[C@@H]2O[C@H](CO)[C@@H](O)[C@H](O)[C@H]2O)c(OC)c1 | – | inactive | – |
| Cc1c(C)c2c(c(C)c1O)CC[C@@](C)(CCC[C@H](C)CCC[C@H](C)CCCC(C)C)O2 | – | – | inactive |
| COC1=CC(=O)C[C@@H](C)[C@]12Oc1cc(OC)cc(OC)c1C2=O | – | inactive | – |
| C=C1CCC2C(C)(C(=O)O)CC(O)CC2(C)C1CC/C(C)=C/C(=O)O (centres undefined) | 6.48% | – | – |
| C/C1=C2N=C(/C=C3N=C(/C(C)=C4\[N-][C@@](C)([C@@H]5N=C1[C@](C)(CCC(=O)NCC(C)OP(=O)(O)O[C@H]1[C@@H](O)[C@@H](n6cnc7cc(C)c(C)cc76)O[C@@H]1CO)[C@H]5CC(N)=O)[C@@](C)(CC(N)=O)[C@@H]4CCC(N)=O)[C@@](C)(CC(N)=O)[C@@H]\3CCC(N)=O)C(C)(C)[C@@H]/2CCC(N)=O.CC(=O)O.[Co] (some centres undefined) | -18.5% | – | – |
| C=C1CCC[C@]2(C)C[C@]3(O)OC(=O)C(C)=C3C[C@@H]12 | – | inactive | – |
| CC1(C)CC(=O)N(CCCCN2CCN(c3ncccn3)CC2)C(=O)C1 | -6.57% | – | – |
| CC(=O)Oc1cc2c(s1)CCN([C@H](C(=O)C1CC1)c1ccccc1F)C2 | – | inactive | – |
| C/C=C(\C)C(=O)O[C@H]1[C@H](O)[C@]2(COC(C)=O)[C@H](O)C[C@]3(C)C(=CCC4[C@@]5(C)CC[C@H](O[C@@H]6O[C@H](C(=O)O)[C@@H](O[C@@H]7O[C@H](CO)[C@@H](O)[C@H](O)[C@H]7O)[C@H](O)[C@H]6O[C@@H]6O[C@H](CO)[C@@H](O)[C@H](O)[C@H]6O)[C@](C)(CO)C5CC[C@]43C)[C@@H]2CC1(C)C (some centres undefined) | 3.98% [at 9.29 µM] | – | – |
| C[C@H]1[C@H](C)CC[C@]2(C(=O)O)CC[C@]3(C)C(=CC[C@@H]4[C@@]5(C)C[C@@H](O)[C@H](O)[C@@](C)(CO)[C@@H]5CC[C@]43C)[C@H]12 | – | inactive | – |
| C=C1CC23CC1(O)CCC2C1=CC2OC(=O)C(C)(C2O)C1C3C(=O)O (centres undefined) | 4.79% | – | – |
| Cc1ccccc1 | 2.08% | – | – |
| c1ccc(C(OC2CCN(CCCc3nn[nH]n3)CC2)c2ccccc2)cc1 | – | inactive | – |
| COc1cc(C2OCC3C(c4ccc(OC5OC(CO)C(O)C(O)C5O)c(OC)c4)OCC23)ccc1O (centres undefined) | 8.63% [at 17.3 µM] | – | – |
| COc1cc(C(C)=O)ccc1O[C@@H]1O[C@H](CO[C@@H]2O[C@@H](C)[C@H](O)[C@@H](O)[C@H]2O)[C@@H](O)[C@H](O)[C@H]1O | – | inactive [at 17.3 µM] | – |
| Cc1nnc(C(C)C)n1C1CC2CCC(C1)N2CCC(NC(=O)C1CCC(F)(F)CC1)c1ccccc1 (centres undefined) | – | inactive | – |
| CC1CCC23COC(=O)C2=CC(O)CC3C1(C)CCC1=CC(=O)OC1O (centres undefined) | – | inactive | – |
| C/C=C1\[C@H](O[C@@H]2O[C@H](CO)[C@@H](O)[C@H](O)[C@H]2O)OC=C(C(=O)OC)[C@H]1CC(=O)OC | – | inactive [at 17.3 µM] | – |
| COC(=O)CC[C@@H](C)[C@H]1CC[C@H]2[C@@H]3CC(=O)[C@H]4C[C@H](OC(C)=O)CC[C@]4(C)[C@H]3CC[C@]12C | – | inactive | – |
| N#Cc1ccnc(N2C(=O)CC[C@H]2C(=O)N(c2cncc(F)c2)[C@H](C(=O)NC2CC(F)(F)C2)c2ccccc2Cl)c1 | -20.7% | – | – |
| c1ccc(Nc2nc3c(s2)CCCc2[nH]ncc2-3)nc1 | 2.92% | – | – |
| C[C@@H]1C[C@H]2[C@@H]3CCC4=CC(=O)C=C[C@]4(C)[C@@]3(F)[C@@H](O)C[C@]2(C)[C@@]1(O)C(=O)COP(=O)(O)O | – | – | inactive |
| CCOC(=O)c1c(C)nn(-c2cccc([N+](=O)[O-])c2)c1C | 6.8% | – | – |
| CC1=C(C)C(=O)OC(C(C)(O)C2CCC3C4CC=C5CC(OC6OC(COC7OC(CO)C(O)C(O)C7O)C(O)C(O)C6O)CC(O)C5(C)C4CCC32C)C1 (centres undefined) | – | inactive [at 17.3 µM] | – |
| CC[C@H]1OC(=O)C[C@@H](O)[C@H](C)[C@@H](O[C@@H]2O[C@H](C)[C@@H](O)[C@H](N(C)C)[C@H]2O)[C@@H](CCN2C[C@H](C)C[C@H](C)C2)C[C@@H](C)C(=O)/C=C/C(C)=C/[C@@H]1CO[C@@H]1O[C@H](C)[C@@H](O)[C@@H](OC)[C@H]1OC | – | – | inactive |
